Target: AT4G31550 (Arabidopsis thaliana, UniProt Q9SV15 228-325)
Test: DPI-ELISA; DPI-ELISA, streptavidin 384-well plate, 1-2 pmol biotinylated dsDNA per well, crude native E. coli extract, anti-His detection; buffer as in Brand et al. [46],; high values mean tight binding
Settings: tags: C-terminal His (pET-DEST42); label: 5' biotin on forward strand; dsDNA, one strand shown

Chain of AT4G31550 (Q9SV15 228-325): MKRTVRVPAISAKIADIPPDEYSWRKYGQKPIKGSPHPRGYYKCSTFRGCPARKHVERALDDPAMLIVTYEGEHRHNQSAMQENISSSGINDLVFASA

AAAAAAGGCCTTCGCTCGTGTTTACGAAAA showed a binding signal of 0.4 ± 0.0424 absorbance.
AAAAAACGTGCGCGTGCATGTCATCGAAAA was tested, and the binding signal was 0.665 ± 0.0919 absorbance.
AAAAAACTCCCTCTCCTCTGTCTTCCAAAA showed a binding signal of 0.635 ± 0.106 absorbance.
For AAAAAAGAAATACCAGAAACTATCATAAAA, the binding signal was 0.705 ± 0.219 absorbance.
Sequence AAAAAACTGTGTCCCCGTCCCATCTCAAAA has a binding signal of 0.525 ± 0.12 absorbance.
In the case of AAAAAACACGCCATTGACACTGGTAAAAAA, the binding signal is reported as 1.67 ± 0.219 absorbance.
For AAAAAACGGTAAGTCGACAAAA, the binding signal was 0.545 ± 0.0354 absorbance.
In the case of AAAAAATACTGGCTGTCTCGTTCACAAAAA, the binding signal is reported as 0.615 ± 0.0778 absorbance.
Sequence AAAAAACTGACCGTCAGCGCCCACGCAAAA has a binding signal of 1.45 ± 0.424 absorbance.
AAAAAATAGTGTGATTGGTATCCAGTAAAA gave a binding signal of 0.645 ± 0.0495 absorbance.
For AAAAAACCGATCATCACATATCACTGAAAA, the binding signal was 0.58 ± 0.141 absorbance.
Work on AAAAAATCGTAAATGCCCATAGCCGTAAAA yielded a binding signal of 0.555 ± 0.106 absorbance.
With AAAAAACGCCTTATGCCTCCCGCTCGAAAA the binding signal was 0.675 ± 0.0354 absorbance.
In the case of AAAAAATAGACCCTGACCCACCATTGAAAA, the binding signal is reported as 0.71 ± 0.113 absorbance.

Source: PMC3795721, “Screening for Protein-DNA Interactions by Automatable DNA-Protein Interaction ELISA”
